Assay results taken from PMC5700166.

Molecular target: T1, GST-Dm-Relish (Drosophila melanogaster, UniProt Q94527 99-473)
T1 sequence: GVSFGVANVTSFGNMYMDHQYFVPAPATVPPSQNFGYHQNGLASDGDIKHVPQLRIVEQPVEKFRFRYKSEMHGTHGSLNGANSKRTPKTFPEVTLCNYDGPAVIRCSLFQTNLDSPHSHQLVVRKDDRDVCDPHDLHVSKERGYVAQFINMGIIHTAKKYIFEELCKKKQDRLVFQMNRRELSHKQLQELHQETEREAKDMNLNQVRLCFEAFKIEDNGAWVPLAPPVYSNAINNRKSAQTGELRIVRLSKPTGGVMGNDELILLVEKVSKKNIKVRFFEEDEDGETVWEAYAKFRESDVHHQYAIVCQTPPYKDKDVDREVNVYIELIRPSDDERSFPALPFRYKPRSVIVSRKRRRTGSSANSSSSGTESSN
Test: protein-binding microarray (PBM); PBM: ~300 nM protein, 6 mM HEPES pH 7.8, 80 mM KCl, 0.5 mM EDTA, 0.5 mM EGTA, 6% glycerol, 35 ng/ul poly-dIdC, 1% milk, 1 h, room temperature; Ap Aiptasia and Nv Nematostella (sea anemones) / Co Capsaspora / Aq Amphimedon (sponge) / Dm Drosophila / Hu human; RHD is the Rel homology domain; high values mean tight binding
Details: dsDNA, one strand shown

Sequence | binding signal
CCGATTAACATCAAATATTTCCCTGATGTTAATCGGGTCTTGATTCGCTTGACGCTGCTG | 4.25 z-score
CCGATTAACATCAGAGTTTTCCCTGATGTTAATCGGGTCTTGATTCGCTTGACGCTGCTG | 1.89 z-score
CCGATTAACATCACCCATTCCCCTGATGTTAATCGGGTCTTGATTCGCTTGACGCTGCTG | 2.33 z-score
CCGATTAACATCAAGGGGGGGTATGATGTTAATCGGGTCTTGATTCGCTTGACGCTGCTG | 4.14 z-score
CCGATTAACATCACGTTTTTCCCTGATGTTAATCGGGTCTTGATTCGCTTGACGCTGCTG | 4.58 z-score
CCGATTAACATCAGGATTTTCCCTGATGTTAATCGGGTCTTGATTCGCTTGACGCTGCTG | 4.83 z-score
CCGATTAACATCAACCTCCCCCCTGATGTTAATCGGGTCTTGATTCGCTTGACGCTGCTG | 4.38 z-score
CCGATTAACATCAGGGAAGTACATGATGTTAATCGGGTCTTGATTCGCTTGACGCTGCTG | 9.23 z-score
CCGATTAACATCAGGGGAGATTATGATGTTAATCGGGTCTTGATTCGCTTGACGCTGCTG | 2.68 z-score
CCGATTAACATCAGGGGAACATATGATGTTAATCGGGTCTTGATTCGCTTGACGCTGCTG | 4.08 z-score
CCGATTAACATCACTTTTTTCCCTGATGTTAATCGGGTCTTGATTCGCTTGACGCTGCTG | 2.28 z-score
CCGATTAACATCAGGGGTGGGGATGATGTTAATCGGGTCTTGATTCGCTTGACGCTGCTG | 2.85 z-score
CCGATTAACATCAAATTCTCCCCTGATGTTAATCGGGTCTTGATTCGCTTGACGCTGCTG | 2.37 z-score
CCGATTAACATCAAAAGTTTCCCTGATGTTAATCGGGTCTTGATTCGCTTGACGCTGCTG | 4.85 z-score
CCGATTAACATCAAGCCCCCCCATGATGTTAATCGGGTCTTGATTCGCTTGACGCTGCTG | 3.97 z-score
CCGATTAACATCAATTTATCCCCTGATGTTAATCGGGTCTTGATTCGCTTGACGCTGCTG | 3.35 z-score
CCGATTAACATCAACGTTTCCCCTGATGTTAATCGGGTCTTGATTCGCTTGACGCTGCTG | 2.48 z-score
CCGATTAACATCACGTATTCCCCTGATGTTAATCGGGTCTTGATTCGCTTGACGCTGCTG | 4.86 z-score
CCGATTAACATCACTATTTTCCCTGATGTTAATCGGGTCTTGATTCGCTTGACGCTGCTG | 1.52 z-score
CCGATTAACATCACAAATTTCCCTGATGTTAATCGGGTCTTGATTCGCTTGACGCTGCTG | 3.72 z-score
CCGATTAACATCAAGGGAAAAATTGATGTTAATCGGGTCTTGATTCGCTTGACGCTGCTG | 1.89 z-score
CCGATTAACATCAAAAATTCCCATGATGTTAATCGGGTCTTGATTCGCTTGACGCTGCTG | 7.58 z-score
CCGATTAACATCAACCCCCCCCATGATGTTAATCGGGTCTTGATTCGCTTGACGCTGCTG | 5.75 z-score
CCGATTAACATCAACCCCCCCCTTGATGTTAATCGGGTCTTGATTCGCTTGACGCTGCTG | 4.91 z-score
CCGATTAACATCAACCAATCCCCTGATGTTAATCGGGTCTTGATTCGCTTGACGCTGCTG | 2.29 z-score
CCGATTAACATCAAGGGAAAAAATGATGTTAATCGGGTCTTGATTCGCTTGACGCTGCTG | 1.86 z-score
CCGATTAACATCAATTTCCCGTATGATGTTAATCGGGTCTTGATTCGCTTGACGCTGCTG | 1.58 z-score
CCGATTAACATCAAAGGGAATTCTGATGTTAATCGGGTCTTGATTCGCTTGACGCTGCTG | 4.04 z-score
CCGATTAACATCACATACCCCCCTGATGTTAATCGGGTCTTGATTCGCTTGACGCTGCTG | 3.92 z-score
CCGATTAACATCACTCTTTCCCCTGATGTTAATCGGGTCTTGATTCGCTTGACGCTGCTG | 1.95 z-score

Molecular target: T2, GST-Aq-NF-kB (Amphimedon queenslandica, UniProt A9Y5G7 2-389)
T2 sequence: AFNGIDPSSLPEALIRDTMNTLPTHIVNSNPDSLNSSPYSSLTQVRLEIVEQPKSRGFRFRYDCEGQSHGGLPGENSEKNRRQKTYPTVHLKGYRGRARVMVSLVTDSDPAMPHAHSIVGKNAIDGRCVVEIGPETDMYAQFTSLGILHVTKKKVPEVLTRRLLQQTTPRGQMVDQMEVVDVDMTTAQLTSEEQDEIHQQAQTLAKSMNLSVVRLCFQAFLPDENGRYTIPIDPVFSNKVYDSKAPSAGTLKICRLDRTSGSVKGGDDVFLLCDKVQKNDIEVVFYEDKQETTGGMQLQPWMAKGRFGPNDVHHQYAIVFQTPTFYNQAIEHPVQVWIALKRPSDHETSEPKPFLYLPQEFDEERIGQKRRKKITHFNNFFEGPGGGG
Test: as above
Details: dsDNA, one strand shown

Sequence | binding signal
CCGATTAACATCAAATATTTCCCTGATGTTAATCGGGTCTTGATTCGCTTGACGCTGCTG | 6.66 z-score
CCGATTAACATCAGAGTTTTCCCTGATGTTAATCGGGTCTTGATTCGCTTGACGCTGCTG | 4.65 z-score
CCGATTAACATCAGACGTGGGAATGATGTTAATCGGGTCTTGATTCGCTTGACGCTGCTG | 2.21 z-score
CCGATTAACATCAGGGGGGGGACTGATGTTAATCGGGTCTTGATTCGCTTGACGCTGCTG | 5.29 z-score
CCGATTAACATCAGCATTTTCCCTGATGTTAATCGGGTCTTGATTCGCTTGACGCTGCTG | 3.68 z-score
CCGATTAACATCAGCATGGGAAATGATGTTAATCGGGTCTTGATTCGCTTGACGCTGCTG | 1.67 z-score
CCGATTAACATCACCCATTCCCCTGATGTTAATCGGGTCTTGATTCGCTTGACGCTGCTG | 4.22 z-score
CCGATTAACATCAGGGGGGGGTATGATGTTAATCGGGTCTTGATTCGCTTGACGCTGCTG | 4.39 z-score
CCGATTAACATCAAGGGGGGGTATGATGTTAATCGGGTCTTGATTCGCTTGACGCTGCTG | 4.39 z-score
CCGATTAACATCACGTTTTTCCCTGATGTTAATCGGGTCTTGATTCGCTTGACGCTGCTG | 4.26 z-score
CCGATTAACATCAGGGAAGACGTTGATGTTAATCGGGTCTTGATTCGCTTGACGCTGCTG | 1.11 z-score
CCGATTAACATCAACCAATTCCCTGATGTTAATCGGGTCTTGATTCGCTTGACGCTGCTG | 3.16 z-score
CCGATTAACATCAGGATTTTCCCTGATGTTAATCGGGTCTTGATTCGCTTGACGCTGCTG | 8.92 z-score
CCGATTAACATCAACCTCCCCCCTGATGTTAATCGGGTCTTGATTCGCTTGACGCTGCTG | 4.25 z-score
CCGATTAACATCAGGGAAGTACATGATGTTAATCGGGTCTTGATTCGCTTGACGCTGCTG | 2.86 z-score
CCGATTAACATCAGGGGAGATTATGATGTTAATCGGGTCTTGATTCGCTTGACGCTGCTG | 4.52 z-score
CCGATTAACATCAGGGGAACATATGATGTTAATCGGGTCTTGATTCGCTTGACGCTGCTG | 5.59 z-score
CCGATTAACATCACTTTTTTCCCTGATGTTAATCGGGTCTTGATTCGCTTGACGCTGCTG | 3.49 z-score
CCGATTAACATCAGGGGTGGGGATGATGTTAATCGGGTCTTGATTCGCTTGACGCTGCTG | 3.59 z-score
CCGATTAACATCAAATTCTCCCCTGATGTTAATCGGGTCTTGATTCGCTTGACGCTGCTG | 5.21 z-score

Sequence | binding signal
CCGATTAACATCAAAAGTTTCCCTGATGTTAATCGGGTCTTGATTCGCTTGACGCTGCTG | 7 z-score
CCGATTAACATCAAGCCCCCCCATGATGTTAATCGGGTCTTGATTCGCTTGACGCTGCTG | 3.85 z-score
CCGATTAACATCAATTTATCCCCTGATGTTAATCGGGTCTTGATTCGCTTGACGCTGCTG | 3.84 z-score
CCGATTAACATCAACGTTTCCCCTGATGTTAATCGGGTCTTGATTCGCTTGACGCTGCTG | 4.46 z-score
CCGATTAACATCACGTATTCCCCTGATGTTAATCGGGTCTTGATTCGCTTGACGCTGCTG | 5.55 z-score
CCGATTAACATCAACGTGGGGCGTGATGTTAATCGGGTCTTGATTCGCTTGACGCTGCTG | 1.15 z-score
CCGATTAACATCACTATTTTCCCTGATGTTAATCGGGTCTTGATTCGCTTGACGCTGCTG | 3.51 z-score
CCGATTAACATCACAAATTTCCCTGATGTTAATCGGGTCTTGATTCGCTTGACGCTGCTG | 6.5 z-score
CCGATTAACATCAAGGGAAAAATTGATGTTAATCGGGTCTTGATTCGCTTGACGCTGCTG | 5.11 z-score
CCGATTAACATCAGGGGTAACACTGATGTTAATCGGGTCTTGATTCGCTTGACGCTGCTG | 2.5 z-score
CCGATTAACATCAAAAATTCCCATGATGTTAATCGGGTCTTGATTCGCTTGACGCTGCTG | 6.55 z-score
CCGATTAACATCAACCCCCCCCATGATGTTAATCGGGTCTTGATTCGCTTGACGCTGCTG | 4.01 z-score
CCGATTAACATCAACCCCCCCCTTGATGTTAATCGGGTCTTGATTCGCTTGACGCTGCTG | 4.47 z-score
CCGATTAACATCAACCAATCCCCTGATGTTAATCGGGTCTTGATTCGCTTGACGCTGCTG | 3.86 z-score
CCGATTAACATCAAGGGAAAAAATGATGTTAATCGGGTCTTGATTCGCTTGACGCTGCTG | 4.83 z-score
CCGATTAACATCAATTTCCCGTATGATGTTAATCGGGTCTTGATTCGCTTGACGCTGCTG | 3.17 z-score
CCGATTAACATCAAAGGGAATTCTGATGTTAATCGGGTCTTGATTCGCTTGACGCTGCTG | 5.65 z-score
CCGATTAACATCACATACCCCCCTGATGTTAATCGGGTCTTGATTCGCTTGACGCTGCTG | 3.91 z-score
CCGATTAACATCACTCTTTCCCCTGATGTTAATCGGGTCTTGATTCGCTTGACGCTGCTG | 4.18 z-score
